From paper PMC4336329 (PLoS ONE, 2015) come the findings set out here.

In all, about 310,000 compounds went through this assay and about 2,200 (0.71%) showed an effect of 50% or more. Effects have a minus sign here. What follows is part of a selection rich in strong results, with near analogues and random picks from the rest.

human ether-à-go-go-related gene (hERG) potassium channel, sequence (Q12809 whole entry, looked up): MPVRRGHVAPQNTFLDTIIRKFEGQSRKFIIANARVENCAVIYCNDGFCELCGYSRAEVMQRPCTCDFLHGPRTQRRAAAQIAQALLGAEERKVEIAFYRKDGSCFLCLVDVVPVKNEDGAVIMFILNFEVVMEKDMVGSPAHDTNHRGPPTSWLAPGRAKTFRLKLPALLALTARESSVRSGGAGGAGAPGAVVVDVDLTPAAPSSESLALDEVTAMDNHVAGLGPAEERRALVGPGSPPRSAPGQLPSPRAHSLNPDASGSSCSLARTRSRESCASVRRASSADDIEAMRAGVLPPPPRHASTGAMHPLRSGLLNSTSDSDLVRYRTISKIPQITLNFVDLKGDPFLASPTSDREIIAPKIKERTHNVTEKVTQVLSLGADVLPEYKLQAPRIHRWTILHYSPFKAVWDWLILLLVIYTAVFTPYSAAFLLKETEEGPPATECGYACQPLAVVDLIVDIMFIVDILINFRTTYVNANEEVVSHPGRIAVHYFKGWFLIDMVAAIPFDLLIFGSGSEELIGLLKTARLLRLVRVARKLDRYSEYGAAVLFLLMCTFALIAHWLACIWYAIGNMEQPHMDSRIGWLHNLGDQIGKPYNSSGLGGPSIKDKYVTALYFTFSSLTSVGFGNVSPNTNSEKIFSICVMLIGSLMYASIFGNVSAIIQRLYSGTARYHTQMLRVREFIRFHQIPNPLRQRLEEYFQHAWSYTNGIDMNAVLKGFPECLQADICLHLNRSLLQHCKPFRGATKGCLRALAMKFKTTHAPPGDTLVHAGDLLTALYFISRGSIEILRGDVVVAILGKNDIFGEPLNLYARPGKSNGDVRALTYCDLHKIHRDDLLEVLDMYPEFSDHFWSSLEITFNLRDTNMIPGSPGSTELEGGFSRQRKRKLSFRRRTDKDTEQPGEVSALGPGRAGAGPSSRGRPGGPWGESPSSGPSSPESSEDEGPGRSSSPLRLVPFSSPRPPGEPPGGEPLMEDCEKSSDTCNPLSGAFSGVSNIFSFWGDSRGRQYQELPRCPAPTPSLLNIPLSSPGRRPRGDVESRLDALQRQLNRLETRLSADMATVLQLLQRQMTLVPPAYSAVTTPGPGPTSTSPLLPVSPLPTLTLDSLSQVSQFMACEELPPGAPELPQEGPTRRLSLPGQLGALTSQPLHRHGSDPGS

This assay has as its target human ether-à-go-go-related gene (hERG) potassium channel (human, UniProt Q12809). In words: primary screen, population patch clamp on CHO cells stably expressing hERG; higher = less effect of the substance.
Turning to `O=C(Oc1coc(CSc2ncccn2)cc1=O)c1ccc(Br)o1`, the “hERG current change (%, negative = inhibition) at 1uM” value turned out to be 11.6%. The figure for `N#Cc1cccc(S(=O)(=O)N2CCN(c3ccnc4cc(Cl)ccc34)CC2)c1` is -57.2%; for `Cc1ccc(OCc2nnc(NC(=O)c3ccco3)s2)c(C)c1` it is 17.8%. The figure for `O=C(Nc1cccc(F)c1)N1CCN(C/C=C/c2ccccc2)CC1` is -19.1%; for `Cc1ccc(C(OCC(O)CN2CCCCC2)c2ccccc2)cc1` (stereo not shown) it is -68.6%; for `Brc1ccc2c(c1)OCCOCCOc1cc(Br)ccc1OCCOCCOCCO2` it is -6.77%. For the compound `NC(=O)c1ccccc1NC(=S)NC(=O)CCc1ccccc1`, the “hERG current change (%, negative = inhibition) at 1uM” value is recorded as 6.72%. Regarding `CCOc1ccc(/C(O)=C2/C(=O)C(=O)N(CCCN3CCOCC3)C2c2ccc(F)cc2)cc1C` (stereo not shown), the “hERG current change (%, negative = inhibition) at 1uM” value is reported as 16.5%. The figure for `COc1ccc(-c2cc(C3CCN(Cc4ccc([N+](=O)[O-])cc4)CC3)[nH]n2)cc1` is -44.3%; for `Br.CCCCCCCCCn1c2c(c(=N)c3c1CCC3)CCC2` it is -65.5%; for `O=C(CSc1nc(-c2ccc(F)cc2)cs1)N1CCN(C(=O)c2ccco2)CC1` it is -43.2%. On to `Cc1ccc(N2C(=O)C(CN3CCCC3)C2c2ccccc2)cc1` (stereo not shown), for which the “hERG current change (%, negative = inhibition) at 1uM” value is recorded as -70.6%. The figure for `CCCCN(Cc1ccccc1)C1CCN(Cc2ccccc2)CC1` is -14.5%. In the case of `O=C(c1ccc(Cl)cc1)C1CCCN(Cc2ccc3nonc3c2)C1` (stereo not shown), the “hERG current change (%, negative = inhibition) at 1uM” value is listed as 0.831%. The figure for `CCCCCCCC(=O)Nc1ccc(C(=O)N/N=C/c2cccc([N+](=O)[O-])c2)cc1` is 12.6%.

As to `Cc1ccc(C(=O)ON=C2CCN(c3ccc([N+](=O)[O-])cc3)CC2)cc1`, the “hERG current change (%, negative = inhibition) at 1uM” value is on record as -21.2%. The figure for `CCN(CC)C(=O)Oc1cc(=O)n(C)c2ccccc12` is 6.19%; for `CCc1cc2c(=O)c(-c3nc4ccccc4n3C)c(CCCC(=O)O)oc2cc1OC(=O)C(C)(C)C` it is 14.8%; for `Cc1ccccc1OCc1n(CC(=O)OC2CC(C)CCC2C(C)C)c2ccccc2[n+]1C.[Cl-]` (stereo not shown) it is -1.86%. The figure for `CCOc1ccccc1NC(=O)C(OC(=O)c1ccccc1O)c1ccccc1` (stereo not shown) is -2.03%.

Turning to `CCNc1nc2nc3ccc(C)cn3c(=O)c2cc1C(=O)NCC1CCCO1` (stereo not shown), the “hERG current change (%, negative = inhibition) at 1uM” value is reported as -31.2%.

With `CCOC(=O)C1(Cc2cccc(OC)c2)CCN(Cc2cccc(O)c2)CC1`, the “hERG current change (%, negative = inhibition) at 1uM” value is -9.46%. In the case of `CSc1nc(SCC(=O)NCc2ccco2)c2c3c(sc2n1)CN(C)CC3`, the “hERG current change (%, negative = inhibition) at 1uM” value is given as 4.1%. The figure for `O=C(C1CC(=O)N(c2ccccc2)C1)N1CCN(c2ccc(F)cc2)CC1` (stereo not shown) is -8.63%; for `CCN(C(=O)CSc1nc(N)cc(N)n1)C1CCS(=O)(=O)C1` (stereo not shown) it is 7.31%; for `CC(=O)c1cccc(NC(=O)/C(=C\c2ccco2)NC(=O)c2ccco2)c1` it is -50.7%. As for `Cc1cc(=O)n2c(n1)OC(CO)C2` (stereo not shown), the “hERG current change (%, negative = inhibition) at 1uM” value was 12.1%.

With `C#Cc1ccc(CN2CCN(CCCc3ccccc3)C(CCO)C2)cc1` (stereo not shown), the “hERG current change (%, negative = inhibition) at 1uM” value is -14.1%. In the case of `CCOC(=O)Cn1c2c(c(=N)c3ccccc31)CCC2.Cl`, the “hERG current change (%, negative = inhibition) at 1uM” value is 12.7%. The figure for `CC(C)Oc1ccc(C(=O)OCC(=O)NCCNC(=O)COC(=O)c2ccc(OC(C)C)cc2)cc1` is 8.62%; for `Cc1ccc(CN2CCN(Cc3cccn3-c3ccccn3)CC2CCO)o1` (stereo not shown) it is -59.5%.

In the case of `CCOCCCN(C)C1CCN(C(=O)c2oc3ccccc3c2NC(=O)Cc2ccc([N+](=O)[O-])cc2)CC1`, the “hERG current change (%, negative = inhibition) at 1uM” value is on record as -89.1%.

Regarding `COc1cc(CN2CCN(Cc3ccc(C)cc3)CC2)c([N+](=O)[O-])cc1OC.O=C(O)C(=O)O`, the “hERG current change (%, negative = inhibition) at 1uM” value was -73.4%. Regarding `CCCCCCN1C=CC=C/C1=C/C=C(C#N)C#N`, the “hERG current change (%, negative = inhibition) at 1uM” value stood at -26.6%. The figure for `CCCCN(C)CCN1C(=O)C2C(C(=O)Nc3ccc(C)cc3)C3C=CC2(O3)C1C(=O)NC1CCCCC1` (stereo not shown) is 15.1%. The figure for `CC(OC(=O)CCC(=O)c1cccs1)C(=O)NC1CCCCC1C` (stereo not shown) is 0.622%.

For the compound `Cl.OC(CN1C2=NCCCN2c2ccccc21)c1ccc(Br)cc1` (stereo not shown), the “hERG current change (%, negative = inhibition) at 1uM” value is reported as -86.2%. The figure for `COc1ccc(-n2ncc3c2CC(C)(C)CC3NC(=O)CCn2cncn2)cc1` (stereo not shown) is -5.06%. The figure for `Brc1ccc2c(c1)C(OC1CN3CCC1CC3)c1ccccc1CS2.O=C(O)/C=C\C(=O)O` (stereo not shown) is -27.6%. The figure for `CCn1c(/C(C#N)=N/O)nc2ccccc21` is 6.1%; for `O=C(NCCN1CCOCC1)/C(=C/c1ccc(F)cc1)NC(=O)c1ccccc1` it is -58.4%.

Turning to `c1cnc2ccc(C(c3nnnn3C3CCCCC3)N3CCCCC3)cc2c1` (stereo not shown), the “hERG current change (%, negative = inhibition) at 1uM” value was found to be 1.89%. The figure for `C/C(=N\NC(=O)c1ccccc1)c1ccc(-n2ccnc2)cc1` is 8.54%. The figure for `[Cl-].[NH3+]CCCn1c(C(=O)c2ccc(Cl)cc2)c2ccc([N+](=O)[O-])cc2[n+]1[O-]` is -47.1%. The figure for `CCOC(=O)c1ccc(NC(=S)N(CCN2CCCCCC2)Cc2ccco2)cc1` is -87.2%; for `[Cl-].c1ccc(C[n+]2cccc3c4ccccc4ccc32)cc1` it is -2.14%; for `COc1cc2c3nnc(-c4ccc(F)cc4)c-3cn(Cc3ccc(F)cc3)c2cc1OC` it is -5.13%.

Turning to `CCOC(=O)/C(C(C)=O)=C1\OC(=O)c2ccccc21`, the “hERG current change (%, negative = inhibition) at 1uM” value was 8.9%. As to `Cc1cccn2c(=O)c3cc(C(=O)NC4CCCC4)c(=N)n(CCCN4CCOCC4)c3nc12`, the “hERG current change (%, negative = inhibition) at 1uM” value is listed as -77.5%. For `COc1cc(NC(=O)CCN2CCN(C/C=C/c3ccccc3)CC2)cc(OC)c1`, the “hERG current change (%, negative = inhibition) at 1uM” value is -36.8%. For `NC(=O)c1cc(Cl)ccc1OCC(=O)N1CCCc2ccccc21`, the “hERG current change (%, negative = inhibition) at 1uM” value was 11.4%. The figure for `OC(COc1ccc(OCC(O)CN2CCN(Cc3ccccc3)CC2)cc1)CN1CCN(Cc2ccccc2)CC1` (stereo not shown) is 6.14%; for `O=C(NCCCn1ccnc1)/C(=C\c1cccs1)NC(=O)c1cccs1` it is -27.6%. For the compound `O=S1(=O)CCC(NC(=S)Nc2ccc3ccccc3c2)C1` (stereo not shown), the “hERG current change (%, negative = inhibition) at 1uM” value was determined as 11.6%. The figure for `CC(C)c1ccc(NC(=O)c2ccc3c(c2)C(=O)N(Cc2cccnc2)C3=O)cc1` is 8.25%; for `CC(=O)c1ccc(S(=O)(=O)N2CCCC(N(C)CCc3ccccc3)C2)cc1` (stereo not shown) it is -78.7%; for `Cl.O=S1(=O)N=C(N(CCO)/N=C/c2ccncc2)c2ccccc21` it is 7.58%.

For the compound `CCOCCCn1c(=N)c(C(=O)NCCN2CCOCC2)cc2c(=O)n3cccc(C)c3nc21`, the “hERG current change (%, negative = inhibition) at 1uM” value is -17%.
